Results: PubChem BioAssay AID1159580 (chemical genetic matrix, 2015)
“And” between values parts separate entries of the source, which are not always exact repeats. Equal values may be shown once. About 2,000 (36%) of roughly 5,500 compounds were called active. Not shown: some 18% with an inconclusive outcome. Rule as the data show it: active = normalized growth mostly below about 0.91 (no sharp cut-off); inconclusive = no clear call, values can overlap the other calls; inactive = mostly above about 0.92. Some of the results follow.

Assay: chemical genetic growth profiling, strain panel (AID 1159580);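 also: tested at 20 µM; growth read once vehicle control cultures reached saturation at 30 °C; 1 = growth at the plate median or of vehicle wells; lower values mean less growth of the strain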
Conditions: S. cerevisiae deletion strains, growth OD

Measured: normalized growth

CC(=O)[C@@]1(O)CCC2C3C[C@H](C)C4=CC(=O)C=CC4(C)[C@@]3(F)[C@@H](O)C[C@@]21C (stereo partly drawn)
inactive: locus YAL013W, strain DEP1, active compounds read low 0.995 | locus YAL021C, strain ccr4, active compounds read low 0.965 | locus YAL026C, strain drs2, active compounds read low 0.966 | locus YAL030W, strain snc1, active compounds read low 0.961 | locus YBL061C, strain skt5, active compounds read low 0.976 | locus YBR009C, strain hhf1, active compounds read low 0.931 | locus YBR021W, strain FUR4, active compounds read low 0.99 | locus YBR023C, strain chs3, active compounds read low 0.969 | locus YBR171W, strain sec66, active compounds read low 0.973 | locus YBR229C, strain ROT2, active compounds read low 1.01 | locus YBR231C, strain swc5, active compounds read low 0.975 | locus YBR279W, strain paf1, active compounds read low 0.98 | locus YCL011C, strain gbp2, active compounds read low 0.964 | locus YCL016C, strain dcc1, active compounds read low 0.963 | locus YCL029C, strain bik1, active compounds read low 0.997 | locus YCL069W, strain vba3, active compounds read low 0.979 | locus YCR088W, strain abp1, active compounds read low 0.973 | locus YDL005C, strain med2, active compounds read low 0.962 | locus YDL035C, strain GPR1, active compounds read low 0.986 | locus YDL040C, strain nat1, active compounds read low 0.983 | locus YDL074C, strain BRE1, active compounds read low 0.981 | locus YDL101C, strain DUN1, active compounds read low 1.02 | locus YDL134C, strain PPH21, active compounds read low 0.99 | locus YDL185W, strain tfp1, active compounds read low 1.03 | locus YDL192W, strain arf1, active compounds read low 1.01 | locus YDR001C, strain nth1, active compounds read low 0.977 | locus YDR069C, strain doa4, active compounds read low 0.969 | locus YDR101C, strain arx1, active compounds read low 0.971 | locus YDR137W, strain rgp1, active compounds read low 0.975 | locus YDR150W, strain NUM1, active compounds read low 0.991 | locus YDR159W, strain sac3, active compounds read low 0.929 | locus YDR162C, strain NBP2, active compounds read low 0.984 | locus YDR195W, strain ref2 0.98 | locus YDR297W, strain sur2, active compounds read low 0.975 | locus YDR318W, strain mcm21, active compounds read low 1.01 | locus YDR334W, strain swr1, active compounds read low 0.976 | locus YDR335W, strain msn5, active compounds read low 0.965 | locus YDR388W, active compounds read low 1.01 | locus YDR392W, strain spt3, active compounds read low 0.936 | locus YDR502C, strain sam2, active compounds read low 1.01 | locus YEL003W, strain gim4, active compounds read low 0.971 | locus YEL037C, strain rad23, active compounds read low 0.975 | locus YEL061C, strain CIN8 (second series), active compounds read low 0.962 | locus YEL061C, strain CIN8, active compounds read low 0.989 | locus YER015W, strain faa2, active compounds read low 0.977 | locus YER016W, strain bim1, active compounds read low 0.933 | locus YER110C, active compounds read low 1.02 | locus YER111C, strain swi4, active compounds read low 0.969 | locus YER155C, strain BEM2 (second series), active compounds read low 1.03 | locus YER155C, strain BEM2, active compounds read low 1.01 | locus YER167W, strain BCK2, active compounds read low 0.988 | locus YFR010W, strain ubp6, active compounds read low 0.953 | locus YGL078C, strain dbp3, active compounds read low 1 | locus YGL086W, strain mad1, active compounds read low 0.985 | locus YGL167C, strain pmr1, active compounds read low 0.977 | locus YGL173C, strain kem1, active compounds read low 0.976 | locus YGL227W, strain vid30, active compounds read low 0.988 | locus YGL240W, strain doc1, active compounds read low 0.955 | locus YGL248W, strain PDE1, active compounds read low 1.01 | locus YGL253W, strain hxk2, active compounds read low 0.961 | locus YGR078C, strain PAC10, active compounds read low 1 | locus YGR135W, strain pre9, active compounds read low 1.05 | locus YGR252W, strain gcn5, active compounds read low 1.08 | locus YHR013C, strain ard1, active compounds read low 0.905 | locus YHR027C, strain rpn1, active compounds read low 0.971 | locus YHR030C, strain SLT2, active compounds read low 0.979 and 0.988 | locus YHR079C, strain IRE1 (second series), active compounds read low 1.01 | locus YHR079C, strain IRE1, active compounds read low 0.971 | locus YHR094C, strain hxt1, active compounds read low 1.01 | locus YHR129C, strain ARP1, active compounds read low 1.01 | locus YHR142W, strain chs7, active compounds read low 0.96 | locus YHR200W, strain rpn10, active compounds read low 1.01 | locus YIL066C, strain RNR3, active compounds read low 0.996 | locus YIL073C, strain SPO22, active compounds read low 1.02 | locus YIL125W, strain kgd1, active compounds read low 1 | locus YIR030C, strain dcg1, active compounds read low 1 | locus YJL092W, strain hpr5, active compounds read low 0.983 | locus YJL095W, strain BCK1 (second series), active compounds read low 0.985 | locus YJL095W, strain BCK1, active compounds read low 1.02 and 0.999 | locus YJL115W, strain asf1, active compounds read low 0.954 | locus YJL129C, strain trk1, active compounds read low 0.968 | locus YJL134W, strain LCB3, active compounds read low 1.01 | locus YJL154C, strain vps35, active compounds read low 0.984 | locus YJL164C, strain tpk1, active compounds read low 0.937 | locus YJL166W, strain qcr8, active compounds read low 0.979 | locus YJL168C, strain set2, active compounds read low 1 | locus YJL187C, strain SWE1 (second series), active compounds read low 1.02 | locus YJR043C, strain POL32, active compounds read low 0.99
